Measurements published in PubChem BioAssay AID588397 (National Center for Advancing Translational Sciences (NCATS), 2011).
The whole screen tested about 1,300 compounds, of which about 1,000 (77%) were called active. Roughly 7% stayed inconclusive and do not appear here. Calls come from the whole dose curve; as a rule, active = well fitted inhibition curve with a large enough effect; inconclusive = small, poorly fitted or top-dose-only effect; inactive = no such curve, though single readings can be large or run the other way. The set was probably picked from earlier hits. Some of the results follow.
Potency is the fitted concentration of half-maximal effect.

Assay: qHTS of small molecules that selectively kill Giardia lamblia: Hit Validation.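 Note: viability measured as ATP content by luminescence so killing lowers signal; nearly all actives have a fitted effect of over 65% in size.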
Details: Giardia lamblia trophozoite viability, dose-response; series mostly up to 38.3 µM
Procedure, shortened: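 ATP-content bioluminescence gauges trophozoite survival. Cells (100/well) receive compound and incubate anaerobically for 48 hrs at 37 deg C; detection reagent follows for 15-30 min at room temperature.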
With `COc1ccc(N2CCCC2)c(NC(=O)c2ccc([N+](=O)[O-])o2)c1` the Potency was 0.516 µM (active). In the case of `COc1cccc2sc(N3CCN(C(=O)c4ccc([N+](=O)[O-])o4)CC3)nc12`, the Potency was 2.05 µM (active). In the case of `O=C(CN(C1CCCCC1)S(=O)(=O)c1ccc(F)cc1)NCC1CCCO1` (stereo not drawn), the Potency was 1.63 µM (active). For `Cc1ccc(CCN=c2c([N+](=O)[O-])nn(-c3ccccc3)n2O)cc1`, the Potency was 7.29 µM (active). In the case of `CN(C)c1ccc(C2NC(=O)c3ccccc3N2)cc1` (stereo not drawn), the Potency was 6.5 µM (active). For `Cc1cccc(N=Nc2c(C)c(C#N)c(O)[nH]c2=O)c1`, the Potency was 3.65 µM (active). In the case of `O=[N+]([O-])c1ccc(/C=C/C2=NN(c3ccccc3)C(c3ccco3)C2)o1` (stereo not drawn), the Potency was 0.115 µM (active). In the case of `COc1ccc(-c2cn3ccsc3n2)cc1`, the Potency was 9.18 µM (active). With `COc1ccc(S(=O)(=O)N2CCCCC2)cc1NC(=O)c1ccc([N+](=O)[O-])o1` the Potency was 1.45 µM (active). In the case of `c1csc(-c2ccc(N3CCOCC3)nn2)c1`, the Potency was 3.65 µM (active). With `Cc1cc(C)n(S(=O)(=O)c2ccccc2[N+](=O)[O-])n1` the Potency was 1.83 µM (active). With `O=C(N/N=C/c1cc2c(cc1[N+](=O)[O-])OCO2)c1ccccn1` the Potency was 7.29 µM (active). With `O=C(COc1cccnc1[N+](=O)[O-])Nc1ccc(F)cc1` the Potency was 5.79 µM (active). For `CCCn1c(C)cc(C(=O)COc2ccc(C)nc2[N+](=O)[O-])c1C`, the Potency was 1.03 µM (active). In the case of `CCOC(=O)CN1C(=O)S/C(=C/c2cccc([N+](=O)[O-])c2O)C1=O`, the Potency was 2.31 µM (active). For `CCN(CC)/[N+]([O-])=N/Oc1ccc([N+](=O)[O-])cc1[N+](=O)[O-]`, the Potency was 4.1 µM (active). With `CCn1cc(-c2cc(C(=O)O)c3ccccc3n2)cn1` the Potency was 5.16 µM (active). For `COc1ccc(NC(C)C(=O)N/N=C/c2ccc([N+](=O)[O-])s2)cc1` (stereo not drawn), the Potency was 1.63 µM (active). In the case of `Cc1cccc(N2CCN(Cc3ccc([N+](=O)[O-])o3)CC2)c1C`, the Potency was 0.729 µM (active). For `Cc1ccc(/C=N/Nc2ccnc3cc(Cl)ccc23)c(C)c1`, the Potency was 0.365 µM (active). For `Cc1nc2c(N=Nc3ccccc3F)c(N)nn2c(N)c1C#N`, the Potency was 4.6 µM (active). For `CN(C)S(=O)(=O)c1cccc(C(=O)NCCNC(=O)c2cccc(S(=O)(=O)N(C)C)c2)c1`, the Potency was “inactive”. In the case of `COc1cc(/C=C/c2ccc3cccc(OC)c3n2)c(OC(C)=O)c([N+](=O)[O-])c1`, the Potency was 1.83 µM (active). In the case of `Cc1cccc(C)c1OCC(=O)N(Cc1cccs1)C1CCS(=O)(=O)C1` (stereo not drawn), the Potency was “inactive”. With `CC(=O)NC(Cc1ccccc1F)C(=O)NC1CCN(c2ncccc2[N+](=O)[O-])CC1` (stereo not drawn) the Potency was 2.31 µM (active). For `O=[N+]([O-])C(/C=C(\Cl)[N+](=O)[O-])=C(N1CCCCC1)N1CCCCC1`, the Potency was 0.516 µM (active). In the case of `Cc1ccc(Nc2ccc([N+](=O)[O-])nc2[N+](=O)[O-])cc1`, the Potency was 3.26 µM (active). In the case of `Cc1cc(C)cc(NC(=O)Cn2c(=O)oc3cc(S(=O)(=O)N4CCC(C)CC4)ccc32)c1`, the Potency was “inactive”. In the case of `C[C@H](CO)N1C[C@H](C)[C@H](CN(C)C(=O)Nc2ccc(C(F)(F)F)cc2)Oc2c(NC(=O)c3ccncc3)cccc2C1=O`, the Potency was “inactive”. With `CCS(=O)(=O)CCn1c([N+](=O)[O-])cnc1C` the Potency was 0.918 µM (active). With `C[C@@H]1CN([C@@H](C)CO)C(=O)c2cccc(NS(=O)(=O)c3cccs3)c2O[C@H]1CN(C)Cc1ccc(C(F)(F)F)cc1` the Potency was 3.65 µM (active). With `CC(CSc1nnnn1-c1ccccc1)Cn1c(N2CCCC2)nc2c1c(=O)[nH]c(=O)n2C` (stereo not drawn) the Potency was 0.183 µM (active). For `CCn1nc(-c2ccc(C)cc2)nc2c(=O)n(C)c(=O)nc1-2`, the Potency was 0.206 µM (active). For `Cc1cnc([N+](=O)[O-])n1CCOC(=O)NC(=O)c1c(F)cccc1F`, the Potency was 1.3 µM (active). In the case of `CC(C)c1ccc(Nc2nnc(SCC(=O)Nc3ncc(S(=O)(=O)c4ccc([N+](=O)[O-])cc4)s3)s2)cc1`, the Potency was 2.05 µM (active). In the case of `O=C1c2ccccc2C(=O)c2[nH]cnc21`, the Potency was 2.59 µM (active). With `O=C(Nc1cc(S(=O)(=O)N2CCOCC2)ccc1N1CCOCC1)c1ccc([N+](=O)[O-])s1` the Potency was 4.1 µM (active). For `Cc1cc(N2CCN(C)CC2)nc2ccc(NC(=S)N3CCN(c4ccc(F)cc4)CC3)cc12`, the Potency was 1.3 µM (active). With `Cc1onc(-c2ccccc2)c1NC(=O)N(Cc1ccccc1)C(C)C` the Potency was “inactive”. In the case of `Cc1ccc(CNC(=O)c2ccc([N+](=O)[O-])o2)cc1`, the Potency was 1.83 µM (active). For `COc1cc(Nc2ccc(C)cc2)c([N+](=O)[O-])nc1[N+](=O)[O-]`, the Potency was 1.45 µM (active). For `Cc1ccc(C(C(=O)NCc2ccco2)N(C(=O)CNC(=O)c2cccs2)c2c(C)cccc2C)cc1` (stereo not drawn), the Potency was 0.818 µM (active). In the case of `CC(NC(=O)c1ccccc1F)c1nnc(SCC(=O)NC2CCCC2)n1C` (stereo not drawn), the Potency was “inactive”. In the case of `Cc1cc(C(=O)COc2cccnc2[N+](=O)[O-])c(C)n1-c1ccccc1F`, the Potency was 1.16 µM (active). For `CCC(C)Nc1ccc(NC(C)CC)cc1` (stereo not drawn), the Potency was 0.183 µM (active). In the case of `CCOP(=O)(OCC)c1cccc(P(=O)(c2ccccc2)c2ccccc2)c1O`, the Potency was “inactive”. In the case of `CC(=O)c1c(C)n([O-])c2cc(F)c(F)cc2[n+]1=O`, the Potency was 4.1 µM (active). In the case of `Cc1ccc(OCC(=O)Nc2cc(S(=O)(=O)N3CCOCC3)ccc2Cl)c([N+](=O)[O-])n1`, the Potency was 4.1 µM (active). With `Cc1nc(C)c(C(=O)Nc2ncc([N+](=O)[O-])s2)o1` the Potency was 1.16 µM (active). In the case of `N#Cc1ccc(-c2c(-c3ccccc3)ncc3cc(F)ccc23)cc1`, the Potency was “inactive”. In the case of `O=C(Nc1ccc2cn[nH]c2c1)c1ccc(S(=O)(=O)N2CCOCC2)cc1`, the Potency was “inactive”. For `Cc1ccc(CNC(=O)CSc2ccsc2[N+](=O)[O-])cc1`, the Potency was 2.59 µM (active). For `O=[N+]([O-])c1cccc(S(=O)(=O)c2ccc(NCCOCCO)c([N+](=O)[O-])c2)c1`, the Potency was 1.63 µM (active). With `Cc1ccc(OCC(=O)c2cc(C)n(-c3ccccc3)c2C)c([N+](=O)[O-])n1` the Potency was 0.516 µM (active). In the case of `COc1ccc(CNC(=O)COc2cccnc2[N+](=O)[O-])cc1OC`, the Potency was 11.6 µM (active). With `CCN(CC)CCNC(=O)c1ccc(NC(=O)COc2ccc3c(c2)CCC3)cc1` the Potency was “inactive”. For `O=C(Cc1cccs1)N/N=C\c1ccc([N+](=O)[O-])s1`, the Potency was 2.9 µM (active). With `CCN1C[C@@H]2[C@@H]3C(=O)N(Cc4ccccc4)C(=O)[C@@H]3[C@](C)(C1=O)N2C(=O)c1ccccc1` the Potency was “inactive”. For `Cc1ccc(Nc2nc(=O)c3cc([N+](=O)[O-])ccc3s2)cc1`, the Potency was 7.29 µM (active). In the case of `O=c1c([N+](=O)[O-])cccn1Cc1ccc(F)cc1Cl`, the Potency was 2.31 µM (active). With `O=C1NC(=O)/C(=C\c2ccc(Oc3ccc([N+](=O)[O-])cn3)cc2)S1` the Potency was 9.18 µM (active). For `CN(Cc1ccccc1)C(=O)c1ccc([N+](=O)[O-])o1`, the Potency was 3.65 µM (active). With `CC(=O)c1c(C)n([O-])c2ccc(C)cc2[n+]1=O` the Potency was 0.41 µM (active). For `Cc1ncc([N+](=O)[O-])n1CC(O)CCl` (stereo not drawn), the Potency was 1.16 µM (active). In the case of `O=[N+]([O-])c1ccc(Oc2cccc(Br)c2)c2ccncc12`, the Potency was 2.05 µM (active). With `CC(NCCN(C)C)C1CCC2C3CCc4cc(O)ccc4C3CCC12C` (stereo not drawn) the Potency was 1.16 µM (active). For `COc1ccc(-c2nnc(NC(=O)c3ccc([N+](=O)[O-])o3)o2)c(OC)c1`, the Potency was 2.05 µM (active). For `Cc1ccc(OCC(=O)c2cc(C)n(Cc3ccco3)c2C)c([N+](=O)[O-])n1`, the Potency was 1.16 µM (active). For `O=C(COc1cccnc1[N+](=O)[O-])Nc1ccc2c(c1)OC(F)(F)O2`, the Potency was 5.79 µM (active). In the case of `O=C(Nc1ccc(N2CCOCC2)cc1)c1ccc([N+](=O)[O-])o1`, the Potency was 0.579 µM (active). For `O=[N+]([O-])c1ccccc1S(=O)(=O)Oc1ccccc1/C=N/n1cnnc1`, the Potency was 2.05 µM (active). For `CCn1c(=O)n(CC)c2cc(N)ccc21`, the Potency was “inactive”. In the case of `CCOC(=O)Cc1csc(SCC(=O)NC2CCCCC2)n1`, the Potency was “inactive”. In the case of `Cc1c[nH]c(=O)c([N+](=O)[O-])c1`, the Potency was 8.18 µM (active). In the case of `O=C(/C=C/c1ccc([N+](=O)[O-])cc1)Nc1ncc([N+](=O)[O-])s1`, the Potency was 0.65 µM (active). In the case of `COc1ccc(CNC(=O)CN2C(=O)COc3ccc(S(=O)(=O)N4CCCCC4)cc32)cc1`, the Potency was “inactive”. In the case of `O=C(N/N=C/c1ccc([N+](=O)[O-])o1)c1cn(-c2ccccc2)nc1-c1ccc(F)cc1`, the Potency was 0.516 µM (active). With `O=C(COc1cccnc1[N+](=O)[O-])NCc1ccc(F)cc1` the Potency was 5.16 µM (active). In the case of `Cc1oc2cc([N+](=O)[O-])c(O)c([N+](=O)[O-])c2c1C(=O)c1ccc(Cl)cc1`, the Potency was 2.59 µM (active). For `O=C1/C(=C/c2ccncc2)CCC/C1=C\c1ccncc1`, the Potency was 18.3 µM (active). In the case of `Cc1c(C(=O)O)sc2nc(SCC(=O)Nc3ccc(S(=O)(=O)NC(C)(C)C)cc3)[nH]c(=O)c12`, the Potency was “inactive”. With `COc1ccc(NC(=O)OCCn2c([N+](=O)[O-])cnc2C)cc1` the Potency was 0.65 µM (active). With `CN1N/C(=C\c2ccccc2)N=C2C(=O)N(C)C(=O)N=C21` the Potency was 0.259 µM (active). For `COc1ccc(C(=S)NC2CCCCC2)cc1`, the Potency was 1.03 µM (active). In the case of `c1ccc(CCNc2ncnc3nc[nH]c23)cc1`, the Potency was “inactive”. For `CC(C)C(=O)NC(=S)Nc1ccc(S(=O)(=O)N2CCCC2)cc1`, the Potency was “inactive”. With `Cc1ccccc1C(=O)N1CCN(c2ccc(NC(=O)c3ccc([N+](=O)[O-])o3)cc2)CC1` the Potency was 0.818 µM (active). With `O=C(N/N=C\c1ccc([N+](=O)[O-])o1)C1COc2ccccc2O1` (stereo not drawn) the Potency was 0.818 µM (active). For `NC(=O)C1CCN(c2ncccc2[N+](=O)[O-])CC1`, the Potency was 1.16 µM (active). With `COc1cc2nc(N3CCCN(C)CC3)nc(NC3CCCCC3)c2cc1OC` the Potency was 0.65 µM (active). With `O=C(COc1cccnc1[N+](=O)[O-])NCCc1ccc(Cl)cc1` the Potency was 3.65 µM (active). With `O=C(Cc1ccccc1)Nc1nnc(-c2cccs2)s1` the Potency was 1.45 µM (active). With `O=C(CSc1ccsc1[N+](=O)[O-])NCCc1ccccc1` the Potency was 0.818 µM (active).
